Out of some 410,000 compounds screened, about 7,200 (1.8%) were called active. A call without a number means that no potency is given here. Not shown: some 7% with an inconclusive outcome. Only a selection was taken, and actives are over-represented in it overall. Values without a mark were called inactive. Calls come from the whole dose curve; as a rule, active = well fitted activation curve with a large enough effect; inconclusive = small, poorly fitted or top-dose-only effect, or another doubt; inactive = no such curve, though single readings can be large or run the other way.
Potency is the fitted concentration of half-maximal effect.

This assay is described as follows: qHTS of TDP-43 Inhibitors. Note: nearly all actives have a fitted effect of over 50% in size. The note with it: TDP-43 expressing yeast growth rescue, BacTiter-Glo, 24 h; series mostly up to 46.1 µM. The procedure, abridged:
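In this qHTS, compounds that restore growth of yeast expressing TDP-43 appear as activators. Cells (OD600=0.02, galactose medium, raffinose-pregrown) are incubated with compound 24 hr at 30 deg C and growth is quantified by BacTiter-Glo.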
For orientation: In qHTS, concentration-response curves come from the screen itself.
On to `Cc1cccc2cc3c(N)c(C(=O)N4CCCc5ccccc54)sc3nc12`, for which the Potency was 15.8 µM (active).

In the case of `COc1ccc(CC(=O)N2CC(=O)Nc3ccc(Br)cc3C2c2ccc(F)cc2)cc1OC` (stereo not given), the Potency entry was “inactive”.

Consider `Cc1ccc2cccc(NC(=O)c3cccc4ccccc34)c2n1`, for which the Potency result is “inactive”.

As to `Cc1ccc(CN2CCCn3nc(C(=O)NCc4ccccc4Cl)cc3C2=O)cc1`, the Potency entry is “inactive”.

Regarding `CCN(CCCNC(=O)c1ccc(Sc2ccc(C)cc2)c(NC(C)=O)c1)c1cccc(C)c1`, the Potency entry is “inactive”.

Take `O=C(O)C1CCN(c2ccc([N+](=O)[O-])cc2[N+](=O)[O-])CC1`: the Potency result is “inactive”.

For `Cc1cc2n(n1)C(c1cc(C(C)(C)C)c(O)cc1O)Nc1ccccc1-2` (stereo not given), the Potency result is “inactive”.

Turning to `COc1cc(C(=O)NC(=S)NCc2ccco2)cc(OC)c1OC`, the Potency result was “inactive”.

As for `COc1ccc(-c2noc(CSc3nc4ccc(C)cc4[nH]3)n2)cc1`, the Potency entry is “inactive”.

In the case of `COc1ccc([C@H]2CC(=O)C=C(c3ccc(OC(F)(F)F)cc3)C2)cc1OC`, the Potency was 14.1 µM (active).

For `CC(C)NC(=O)C1CCC(Cn2c(=O)c3sccc3n(Cc3ccc(F)cc3)c2=O)CC1` (stereo not given), the Potency entry is “inactive”.

Consider `Cc1ccc(-c2nnc3c4ccccc4c(C)nn23)cc1NC(=O)c1cccc(Br)c1`, for which the Potency entry is “inactive”.

Turning to `COc1ccc(-c2nc(S(=O)(=O)c3ccccc3)c(N3CCCCC3)o2)cc1`, the Potency entry was “inactive”.

`Cc1ccc(-c2nnc(Nc3cccc(Br)c3)c3ccccc23)cc1S(=O)(=O)NCC1CCCO1` (stereo not given): the Potency entry was “inactive”.

Turning to `Cc1c(Cl)cccc1NC(=O)C1CCCN(c2ncnc3onc(C)c23)C1` (stereo not given), the Potency entry was “inactive”.

Regarding `CCCCC(CC)CNC(=O)C1CCN(S(=O)(=O)c2cccc3nsnc23)CC1` (stereo not given), the Potency result was “inactive”.

Take `O=C(Cn1cc(SCc2cccc(Cl)c2)c2ccccc21)N1CCCCC1`: the Potency result is “inactive”.

Regarding `O=S(=O)(c1ccc(Br)cc1)c1nnn2c1nc(N1CCOCC1)c1sccc12`, the Potency result is “inactive”.

`CCCN(CCC)CCNC(=O)c1ccc2c(c1)NC(=O)C(CS(=O)(=O)Cc1cccc(Br)c1)N2` (stereo not given): the Potency result is “inactive”.

Consider `COc1cccc(C(=O)Oc2cc(C)[nH]c(=O)c2[N+](=O)[O-])c1`, for which the Potency result was “inactive”.

Turning to `O=C(c1c(F)cccc1Cl)N1CCN(S(=O)(=O)c2ccc3c(c2)OCCCO3)CC1`, the Potency is 14.1 µM (active).

For `COc1ccc(C2=NN(C(C)=O)C(c3ccccc3)C2)cc1` (stereo not given), the Potency is 14.1 µM (active).

As to `COc1ccccc1NC(=O)CCC(=O)N1CC(C)Oc2ccc(C)cc21` (stereo not given), the Potency result was “inactive”.

As for `CCC(C)NC(=O)c1cc(Cl)ccc1OC` (stereo not given), the Potency entry is “inactive”.

As to `CC(C)(C)NC(=O)NC(=O)COC(=O)Cc1c(F)cccc1Cl`, the Potency result is “inactive”.

Turning to `Cc1ccc(NC(=O)c2cc(S(=O)(=O)NCCC3=CCCCC3)ccc2F)cc1C`, the Potency entry is “inactive”.

Regarding `COc1ccc(CNC(=O)c2ccc3oc(C(C)C)nc3c2)cc1`, the Potency entry is “inactive”.

As for `O=C(NC1CCN(Cc2ccccc2)CC1)c1ccc(Cn2c(=O)c3ccccc3n(Cc3cccc(F)c3)c2=O)cc1`, the Potency entry is “inactive”.

For the compound `COc1cccc(-c2cc(C(=O)N3CCN(c4ccccc4OC)CC3)no2)c1`, the Potency is 22.4 µM (active).

Take `Cc1ccc(Cl)cc1N1CCN(C(=O)c2cn(C)c3ccc(S(=O)(=O)N(C)C4CCCCC4)cc3c2=O)CC1`: the Potency result was “inactive”.

With `CCOc1ccc(OCC)c(NS(=O)(=O)c2ccc3[nH]c(=O)ccc3c2)c1`, the Potency result is “inactive”.

With `CC1CCCN(c2nc3c(S(=O)(=O)c4ccc(C(C)C)cc4)nnn3c3ccsc23)C1` (stereo not given), the Potency result was “inactive”.

Turning to `CC(=O)c1ccc(S(=O)(=O)NCCC(=O)N2CCN(c3ccccn3)CC2)cc1`, the Potency entry was “inactive”.

Consider `CCOc1ccccc1NC(=O)C1CCCN(S(=O)(=O)c2cn(C)cn2)C1` (stereo not given), for which the Potency entry was “inactive”.

In the case of `COc1ccc(CN2CC(C(=O)NC3CCCCC3)CC2=O)cc1` (stereo not given), the Potency entry was “inactive”.

Take `COc1ccccc1NC(=O)C1=C(C)Nc2nc(SCC(=O)c3ccc(C)cc3)nn2C1c1ccccc1C` (stereo not given): the Potency entry is “inactive”.

Consider `CCCSc1nc2sc3c(c2c(=O)n1-c1cccc(Br)c1)CC(C)(C)OC3`, for which the Potency entry is “inactive”.

Turning to `Cc1cc(=O)n(CC(=O)Nc2cccc([N+](=O)[O-])c2)c(-n2nc(C)cc2C)n1`, the Potency entry was “inactive”.

For `CCN(C(=O)C1CCCN(c2nc(-c3ccc(OC)cc3)no2)C1)c1ccc(OC)cc1` (stereo not given), the Potency is 22.4 µM (active).

Take `Cc1ccc(Cn2c(=O)n(Cc3nc(-c4ccccc4)no3)c(=O)c3cc4c(cc32)OCO4)cc1`: the Potency entry is “inactive”.

With `Cc1cccc(OCC(=O)N(Cc2ccc(C(C)C)cc2)Cc2ccco2)c1C`, the Potency entry was “inactive”.

For `Cc1ccc(-n2c(=O)c3cccnc3n2CC(=O)NCc2ccc(F)cc2)cc1C`, the Potency was 12.6 µM (active).

Take `NNC(=O)c1ccc(COCC(F)(F)C(F)F)cc1`: the Potency entry was “inactive”.

Turning to `CCOC(=O)c1cc2c(=O)n3ccccc3nc2n(CC2CCCO2)c1=NC(=O)c1ccc(C(C)(C)C)cc1` (stereo not given), the Potency result is “inactive”.

Consider `O=C(c1cccc2ccccc12)N1CCN(c2ccccc2F)CC1`, for which the Potency was 12.6 µM (active).

Consider `COc1ccc(CN2CCc3nc(Nc4ccccc4)ncc3C2)c(OC)c1OC`, for which the Potency entry was “inactive”.

Turning to `Cc1ccc(C)c(NC(=O)C2CCCN(S(=O)(=O)c3cn(C)cn3)C2)c1` (stereo not given), the Potency result was “inactive”.

Take `Cc1ccccc1CSCCNC(=O)C1CCN(S(=O)(=O)Cc2ccccc2)CC1`: the Potency result is “inactive”.

Turning to `COc1ccccc1C(=O)Nc1c(C(=O)Nc2ccc(C)cc2)oc2ccccc12`, the Potency entry is “inactive”.

As for `CC1CC(=S)Nc2ccccc2N1Cc1ccccc1` (stereo not given), the Potency is 14.1 µM (active).

Consider `CCN(CCCNC(=O)c1c(C)oc2ncn(CC(C)C)c(=O)c12)Cc1ccccc1`, for which the Potency result is “inactive”.

Consider `CCCCN(CC)CCCNC(=O)c1nn(C)c2c1CSc1ccccc1-2`, for which the Potency result was “inactive”.

Turning to `COc1ccc2ncc3c(-c4ccc(C)c(C)c4)nn(CC(=O)NC4CCCC4)c3c2c1`, the Potency result is “inactive”.

As to `CCn1c(SCC(=O)Nc2ccccc2F)nc2c(c1=O)SC(C)C2` (stereo not given), the Potency was 35.5 µM (active).

Regarding `CC(=O)c1ccc(NC(c2ccc(F)cc2)c2nnc(-c3ccccc3)o2)cc1` (stereo not given), the Potency result is “inactive”.

In the case of `CCOc1ccc(CCNC(=O)c2csc3c2CCCCC3)cc1`, the Potency result is “inactive”.

As for `Cc1ccccc1N1CC(C(=O)Nc2ccc3c(c2)OCO3)CC1=O` (stereo not given), the Potency result was “inactive”.

With `CCCCCn1c(=O)c(C(=O)OCC)c(Cl)c2ccccc21`, the Potency result is “inactive”.

Consider `COCCCNC(=S)N1CCN(c2nc(-c3cccc(OC)c3)cs2)CC1`, for which the Potency was 14.1 µM (active).

In the case of `CC(C)CC(N=C1NC(C)(C)Cc2ccccc21)C(=O)O` (stereo not given), the Potency result is “inactive”.

Consider `CCCN(CCC)CCNC(=O)Cn1cnc2sc(C)c(S(=O)(=O)N3CCC(C)CC3)c2c1=O`, for which the Potency entry is “inactive”.

`Brc1ccc(Nc2c3c(nc4ncnn24)CCC3)cc1`: the Potency is 12.6 µM (active).

As to `CCc1cnc2c(c1SCC(=O)c1ccccc1)c(=O)n(C)c(=O)n2C`, the Potency result is “inactive”.

Take `CCc1cc2c(NC3CCCC3)ncnc2s1`: the Potency was 12.6 µM (active).

With `CC1Cc2cc(S(=O)(=O)CCC(=O)NCc3ccc(Cl)cc3)ccc2N1C(=O)C1CC1` (stereo not given), the Potency result is “inactive”.

In the case of `COC(=O)CSc1ncnc2c1cnn2-c1ccc(C)cc1C`, the Potency was 17.8 µM (active).

Take `COC(=O)c1cc2c(N)c(C(=O)c3ccc(Cl)cc3)sc2nc1C(OC)OC`: the Potency entry is “inactive”.

Regarding `Cc1ccc2c(=O)c(C(=O)c3cccc(Cl)c3)cn(CC(=O)NCc3ccccc3)c2n1`, the Potency result was “inactive”.

Take `O=C(Nc1ccccc1C(F)(F)F)c1cc(-c2ccc(O)cc2)on1`: the Potency was 12.6 µM (active).

As to `COc1ccc(-c2csc(-c3c(N)c(C(=O)c4ccc(OC)c(OC)c4)n4ccccc34)n2)cc1`, the Potency entry was “inactive”.

Consider `Cc1nnc(NCc2ccccc2)c2c1nnn2Cc1ccc(F)cc1`, for which the Potency entry was “inactive”.

Consider `COc1cc(CN(CC2CCCO2)C(=O)c2ccccc2F)cc(OC)c1OC` (stereo not given), for which the Potency result was “inactive”.

On to `CCC(C)C(=O)Nc1ccccc1N1CCN(c2ccc(F)cc2)CC1` (stereo not given), for which the Potency is 25.1 µM (active).

`COC[C@@H]1NS(=O)(=O)c2ccc(Br)cc2O[C@H]1c1ccccc1`: the Potency entry was “inactive”.

With `Cc1nn(-c2ccccc2)c(Cl)c1C(=O)Nc1ccccc1`, the Potency is 11.2 µM (active).

`O=C1C=C(c2ccnc3cc(Cl)ccc23)C[C@@H](c2ccc3c(c2)OCO3)C1`: the Potency is 22.4 µM (active).

In the case of `CSc1ccccc1-c1nnc(NC(=O)c2ccc3c(c2)OCCO3)o1`, the Potency result is “inactive”.

Take `Cc1oc2ccc(O)c(CN3CCC(C)CC3)c2c1C(=O)Nc1ccccc1`: the Potency result was “inactive”.

For the compound `COc1ccc(OC)c(CNC(=O)Cn2nc(C)c3c(C)n(-c4ccccc4)nc3c2=O)c1`, the Potency result was “inactive”.

As to `CCOc1cc(/C=C2\SC(N3CCCC(C)C3)=NC2=O)ccc1O` (stereo not given), the Potency entry was “inactive”.

Take `Oc1ccc(-c2[nH]ncc2-c2nc3ccccc3s2)c(O)c1`: the Potency entry is “inactive”.

Turning to `Cc1nc(NC(=O)C2CCCCC2)sc1C`, the Potency was 12.6 µM (active).

Turning to `Cc1ccc(F)cc1NC(=O)CCSc1nc(-c2ccco2)cc(C(F)(F)F)n1`, the Potency entry is “inactive”.

As to `CCn1c(SCC(=O)Nc2ccc3c(c2)OCCO3)nc2c(c1=O)SC(C)C2` (stereo not given), the Potency result is “inactive”.

`CCN1CCN(c2ncnc3c2cnn3-c2ccc(C)c(C)c2)CC1`: the Potency entry was “inactive”.

Turning to `COc1ccc(CN2CN(C3CCCC3)CSC2=S)cc1`, the Potency was 15.8 µM (active).

As for `O=C(CO/N=C/c1ccccc1O)NNC(=O)c1ccccc1Cl`, the Potency is 3.16 µM (active).

As to `Cn1nnnc1SCCCNCc1ccc(Cl)cc1`, the growth rescue (activation) was 7.89% [at 9.22 µM].

For the compound `CCCOc1ccc(F)cc1-c1cc(C(=O)Nc2ccc(F)c(Cl)c2)[nH]n1`, the Potency is 8.91 µM (active).

Take `CCCC12CN3CC(CCC)(CN(C1)C3c1c[nH]c3ccc(OC)cc13)C2=O` (stereo not given): the Potency result was “inactive”.

Consider `CNC(=O)c1csc(Cc2c(Cl)sc3ccc(Cl)cc23)n1`, for which the Potency is 20 µM (active).

Regarding `O=C(CSc1nc2ccccc2o1)N1CCN(c2ccc(Cl)cc2)CC1`, the Potency entry was “inactive”.

Regarding `CC(=O)C1=C(C)NC(=O)NC1c1ccc2c(c1)OCO2` (stereo not given), the Potency entry is “inactive”.

In the case of `CCOc1ccc(OCCSc2nc3ccccc3n2CC(=O)O)cc1`, the Potency result is “inactive”.

`COc1ccc(Cl)cc1C(=O)OCC(=O)NCc1cccs1`: the Potency result was “inactive”.

For `CCOc1ccccc1C(=O)NC1(C(F)(F)F)C(=O)Nc2c1c(=O)[nH]c(=O)n2-c1ccc(F)cc1` (stereo not given), the Potency result is “inactive”.

Consider `CC1(c2nnc(-c3ccncc3)o2)CC(c2cccnc2)=NO1` (stereo not given), for which the Potency entry was “inactive”.

As to `CC(C)c1ccc(NC(=O)c2ccc(Cn3nc(N4CCN(c5ccccc5)CC4)ccc3=O)o2)cc1`, the Potency result was “inactive”.

As to `Oc1ccc(-c2nncn2-c2ccccc2)cc1`, the Potency entry is “inactive”.

Regarding `COc1ccc2[nH]c3ccc(OC)cc3c2c1`, the Potency was 8.91 µM (active).

Regarding `CCC(=O)N1CCc2cc(Br)cc(S(=O)(=O)NCc3ccc(Cl)cc3)c21`, the Potency entry was “inactive”.

For `Cc1ccc(C(=O)COC(=O)C(Cc2c[nH]c3ccccc23)NC(=O)c2ccc(Br)cc2)cc1` (stereo not given), the Potency result was “inactive”.

As to `COc1ccc(CCN2C(=O)N(c3cccc(OC)c3)C(=O)C2CC(=O)Nc2ccccc2)cc1` (stereo not given), the Potency entry was “inactive”.

In the case of `CC(C)(C)C1CCc2c(sc(NC(=O)c3ccccc3F)c2C(=O)N2CCCCC2)C1` (stereo not given), the Potency entry is “inactive”.

On to `CCCCN(CC)CCCNC(=O)c1nn(C)c2c1CS(=O)(=O)c1ccccc1-2`, for which the Potency result is “inactive”.

For `CC1C(=O)N(Cc2cn(Cc3ccco3)nn2)CCS(=O)(=O)N1Cc1ccc(-c2cccc(CO)c2)cc1` (stereo not given), the Potency result is “inactive”.

On to `O=C(COC(=O)c1cccc(Cl)c1)NC1CCCCCCC1`, for which the Potency is 22.4 µM (active).

Turning to `CCSc1ncc(Cl)c(C(=O)Nc2c(C(=O)c3ccccc3)oc3ccccc23)n1`, the Potency result was “inactive”.

In the case of `Cn1c(=O)c([N+](=O)[O-])c(Oc2ccccc2)c2ccccc21`, the Potency result was “inactive”.

`Cc1ccc2nc(-c3ccc(O)cc3)c(Nc3ccc4c(c3)OCO4)n2c1`: the Potency result was “inactive”.

The values above are taken from PubChem BioAssay AID652104 (National Center for Advancing Translational Sciences (NCATS), 2013).
